Results filed as inconclusive are left out. Calls of active or inactive are those of the source. Calls come from the whole dose curve; as a rule, active = well fitted inhibition curve with a large enough effect; inconclusive = small, poorly fitted or top-dose-only effect; inactive = flat fitted curve, though single readings scatter.
Target: Lysine-specific demethylase 5B (Homo sapiens) (UniProt Q9UGL1)
Experiment: Optimization screen for KDM5B Histone Demethylases FDH coupled qHTS against the LOPAC library (AID 1347166)
Settings: KDM5B demethylation, FDH-coupled NADH fluorescence (FDH is formaldehyde dehydrogenase); series mostly up to 57.5 µM
Outline: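 KDM5BDeltaAP (200nM final) in 50mM HEPES pH 7.5, 0.01% Tween-20 was preincubated with compound for 10 min at room temperature. A substrate mix of 12.5uM H3K4Me3, 25uM a-ketoglutarate, ascorbate, Fe2+, NAD+ and formaldehyde dehydrogenase was then added. NADH fluorescence (340/450 nm) was read initially and after 30 min.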

Sequence of Lysine-specific demethylase 5B (Homo sapiens) (Q9UGL1 whole entry, looked up): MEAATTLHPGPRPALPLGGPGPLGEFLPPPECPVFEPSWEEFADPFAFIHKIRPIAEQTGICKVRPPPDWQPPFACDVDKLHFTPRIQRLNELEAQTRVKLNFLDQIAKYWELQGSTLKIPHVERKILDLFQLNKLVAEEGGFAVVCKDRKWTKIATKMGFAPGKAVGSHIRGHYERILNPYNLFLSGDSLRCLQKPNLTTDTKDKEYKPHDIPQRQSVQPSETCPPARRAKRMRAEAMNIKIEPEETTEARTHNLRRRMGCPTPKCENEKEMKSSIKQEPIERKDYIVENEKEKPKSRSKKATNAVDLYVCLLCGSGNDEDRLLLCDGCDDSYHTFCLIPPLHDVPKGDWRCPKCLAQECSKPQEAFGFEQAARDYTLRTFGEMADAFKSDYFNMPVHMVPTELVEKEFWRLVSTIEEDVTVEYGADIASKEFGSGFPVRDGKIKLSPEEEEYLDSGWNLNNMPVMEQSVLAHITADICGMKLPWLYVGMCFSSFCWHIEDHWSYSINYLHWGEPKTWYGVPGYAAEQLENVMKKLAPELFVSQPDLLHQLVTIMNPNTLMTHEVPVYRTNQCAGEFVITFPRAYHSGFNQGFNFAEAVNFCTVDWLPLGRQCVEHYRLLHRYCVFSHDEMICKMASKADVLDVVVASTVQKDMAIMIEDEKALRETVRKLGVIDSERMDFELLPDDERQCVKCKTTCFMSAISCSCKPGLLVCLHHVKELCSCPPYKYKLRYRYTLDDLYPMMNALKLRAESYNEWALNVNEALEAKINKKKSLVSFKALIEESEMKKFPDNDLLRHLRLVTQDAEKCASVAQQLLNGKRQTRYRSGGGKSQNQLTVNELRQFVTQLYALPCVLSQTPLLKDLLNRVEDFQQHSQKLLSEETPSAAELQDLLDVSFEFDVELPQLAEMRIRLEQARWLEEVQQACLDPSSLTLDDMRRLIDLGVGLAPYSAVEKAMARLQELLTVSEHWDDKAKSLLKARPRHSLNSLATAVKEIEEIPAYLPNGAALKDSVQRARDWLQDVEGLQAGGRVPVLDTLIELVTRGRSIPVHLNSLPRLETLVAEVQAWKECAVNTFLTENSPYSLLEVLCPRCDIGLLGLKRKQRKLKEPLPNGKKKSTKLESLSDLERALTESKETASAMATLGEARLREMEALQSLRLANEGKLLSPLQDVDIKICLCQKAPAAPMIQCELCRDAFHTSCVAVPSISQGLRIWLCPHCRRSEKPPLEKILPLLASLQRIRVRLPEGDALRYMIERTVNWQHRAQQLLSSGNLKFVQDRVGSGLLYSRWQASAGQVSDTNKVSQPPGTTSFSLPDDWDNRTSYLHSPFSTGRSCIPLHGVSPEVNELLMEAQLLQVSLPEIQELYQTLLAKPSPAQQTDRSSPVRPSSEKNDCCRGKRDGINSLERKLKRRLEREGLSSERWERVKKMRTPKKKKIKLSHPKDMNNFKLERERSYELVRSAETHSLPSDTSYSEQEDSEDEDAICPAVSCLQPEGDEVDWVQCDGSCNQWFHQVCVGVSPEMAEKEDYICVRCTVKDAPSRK

Row | SMILES | outcome
1 | O=C1O/C(=C/Br)CCC1c1cccc2ccccc12 (stereo not given) | inactive
2 | CCC1C(=O)OCC1Cc1cncn1C (stereo not given) | inactive
3 | CC(N)C(=O)OC(C)(C)Cc1ccc(Cl)cc1 (stereo not given) | inactive
4 | O=C(O)CC[C@@H](C(=O)O)N1C(=O)c2ccccc2C1=O | inactive
5 | O=c1[nH]c2cc(C(F)(F)F)ccc2n1-c1cc(C(F)(F)F)ccc1O | inactive
6 | COc1cc(SC)ccc1C(=O)N1CCC(Cc2ccccc2)CC1 | inactive
7 | Nc1nc(Cl)nc2c1ncn2[C@@H]1O[C@H](CO)[C@@H](O)[C@H]1O | inactive
8 | CC(C)NC[C@H](O)COc1cccc2[nH]ccc12 | inactive
9 | CC1(C)CCC=[N+]1[O-] | inactive
10 | Cc1cc(NC(=O)Nc2ccc3c(ccn3C)c2)sn1 | inactive
11 | C#C[C@]1(O)CC[C@H]2[C@@H]3CCC4=Cc5oncc5CC4(C)[C@H]3CCC21C (stereo not given in full) | inactive
12 | O=P(O)(O)C(Cl)(Cl)P(=O)(O)O | inactive
13 | COc1ccc(/C=C/C(=O)Nc2ccccc2C(=O)O)cc1OC | inactive
14 | C=CC(C)=C[C@@]1(C)SC(=O)C(C)=C1O | inactive
15 | CCCCC#Cc1nc(NC)c2ncn([C@@H]3O[C@H](CO)[C@@H](O)[C@H]3O)c2n1 | inactive
16 | CCOC(=O)N1CCN(/[N+]([O-])=N/Oc2ccc([N+](=O)[O-])cc2[N+](=O)[O-])CC1 | inactive
17 | CNCC[C@H](Oc1ccc(C(F)(F)F)cc1)c1ccccc1 | inactive
18 | Nc1ncnc2c1c(I)cn2[C@@H]1C[C@H](N)[C@@H](O)[C@H]1O | inactive
19 | C[N+]1(C)CCC(OC(=O)C(c2ccccc2)c2ccccc2)CC1 | inactive
20 | O=C1/C(=C/c2ccsc2)CC/C1=C\c1cccs1 | inactive

Source: PubChem BioAssay (NCATS)
